# Test results taken from PMC7862700, “An all-to-all approach to the identification of sequence-specific readers for epigenetic DNA modifications on cytosine”.
# Columns and labels:
# Experiment in all cases: DAPPL (digital affinity profiling via proximity ligation, sequencing); 10 mM Tris-HCl pH 7.5, 50 mM NaCl, 1 mM DTT, 4% glycerol, room temperature, 30 min; GST-TFs on glutathione beads, 16-mer random dsDNA library, 0.1% formaldehyde crosslink after washing; high values mean tight binding
# Conditions in all cases: protein: recombinant; tags: N-terminal GST; dsDNA, one strand shown
# ERF = molecular target: T1, ERF (Homo sapiens, UniProt P50548 1-548)
# T1 sequence: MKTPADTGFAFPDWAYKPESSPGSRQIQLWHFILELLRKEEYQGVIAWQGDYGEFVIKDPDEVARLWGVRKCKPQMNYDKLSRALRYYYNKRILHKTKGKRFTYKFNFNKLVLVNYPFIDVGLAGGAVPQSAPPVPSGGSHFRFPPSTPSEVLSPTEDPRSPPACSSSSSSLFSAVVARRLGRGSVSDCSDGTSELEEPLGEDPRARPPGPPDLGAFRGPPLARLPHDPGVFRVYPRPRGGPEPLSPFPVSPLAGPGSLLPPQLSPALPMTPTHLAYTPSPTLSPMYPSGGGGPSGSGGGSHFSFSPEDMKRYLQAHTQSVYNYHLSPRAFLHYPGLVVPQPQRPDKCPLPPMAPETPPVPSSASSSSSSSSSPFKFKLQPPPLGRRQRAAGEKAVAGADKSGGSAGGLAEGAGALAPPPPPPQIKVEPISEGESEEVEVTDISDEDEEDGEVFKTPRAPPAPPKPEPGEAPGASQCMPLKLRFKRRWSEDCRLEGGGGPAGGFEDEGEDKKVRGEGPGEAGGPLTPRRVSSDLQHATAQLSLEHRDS
# Outline: (§1)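 Binding signal is each hexamer's read frequency for a factor divided by its frequency in the tag-only sample. The factors were GST-fused human transcription factors from yeast, captured on glutathione beads, DNA-barcoded and pooled with that sample. Pools were incubated with 200 nmole of a random double-stranded 16-mer DNA library in Tris/NaCl/DTT/glycerol buffer at room temperature for 30 min, then washed, crosslinked with 0.1% formaldehyde, proximity-ligated with BsaI/T4 ligase (1 h, 37 °C), PCR-amplified and sequenced on an Illumina NextSeq500.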
# ETV3L = molecular target: T2, ETV3L (Homo sapiens, UniProt Q6ZN32 1-361)
# T2 sequence: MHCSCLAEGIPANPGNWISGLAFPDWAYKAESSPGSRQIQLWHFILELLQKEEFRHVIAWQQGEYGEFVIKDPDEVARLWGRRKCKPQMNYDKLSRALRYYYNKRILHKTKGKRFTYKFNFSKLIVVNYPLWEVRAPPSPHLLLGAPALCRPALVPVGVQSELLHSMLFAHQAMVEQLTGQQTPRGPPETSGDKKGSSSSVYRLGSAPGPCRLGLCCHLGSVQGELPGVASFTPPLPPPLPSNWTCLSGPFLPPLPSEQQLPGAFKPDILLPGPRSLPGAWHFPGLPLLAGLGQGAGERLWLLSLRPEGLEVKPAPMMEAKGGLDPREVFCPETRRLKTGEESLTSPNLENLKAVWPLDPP
# Outline: as §1
# ETS2 = molecular target: T3, ETS2 (Homo sapiens, UniProt P15036 1-469)
# T3 sequence: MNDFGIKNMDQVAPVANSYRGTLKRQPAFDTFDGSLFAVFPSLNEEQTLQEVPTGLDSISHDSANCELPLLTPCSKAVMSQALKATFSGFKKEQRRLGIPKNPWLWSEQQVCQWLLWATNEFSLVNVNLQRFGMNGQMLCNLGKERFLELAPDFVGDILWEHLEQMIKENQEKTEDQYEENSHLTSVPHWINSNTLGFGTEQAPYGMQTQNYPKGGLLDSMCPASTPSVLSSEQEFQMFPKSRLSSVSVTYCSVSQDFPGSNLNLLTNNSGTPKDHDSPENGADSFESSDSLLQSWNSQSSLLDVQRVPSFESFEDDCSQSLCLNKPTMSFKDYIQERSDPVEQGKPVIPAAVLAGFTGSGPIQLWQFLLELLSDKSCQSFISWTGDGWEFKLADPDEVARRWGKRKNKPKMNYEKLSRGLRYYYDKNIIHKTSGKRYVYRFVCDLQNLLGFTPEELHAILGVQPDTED
# Outline: as §1
# SPDEF = molecular target: T4, SPDEF (Homo sapiens, UniProt O95238 1-335)
# T4 sequence: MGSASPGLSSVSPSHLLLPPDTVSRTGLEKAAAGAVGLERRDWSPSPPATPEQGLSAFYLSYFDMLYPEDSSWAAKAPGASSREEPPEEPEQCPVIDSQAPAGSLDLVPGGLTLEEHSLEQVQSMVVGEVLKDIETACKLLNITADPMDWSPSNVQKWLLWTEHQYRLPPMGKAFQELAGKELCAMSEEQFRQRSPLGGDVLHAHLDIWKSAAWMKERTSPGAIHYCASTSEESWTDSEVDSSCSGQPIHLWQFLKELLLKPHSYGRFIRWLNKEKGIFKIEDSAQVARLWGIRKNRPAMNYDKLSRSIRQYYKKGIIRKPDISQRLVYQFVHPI
# Outline: as §1
# ETV7 = molecular target: T5, ETV7 (Homo sapiens, UniProt Q9Y603 1-341)
# T5 sequence: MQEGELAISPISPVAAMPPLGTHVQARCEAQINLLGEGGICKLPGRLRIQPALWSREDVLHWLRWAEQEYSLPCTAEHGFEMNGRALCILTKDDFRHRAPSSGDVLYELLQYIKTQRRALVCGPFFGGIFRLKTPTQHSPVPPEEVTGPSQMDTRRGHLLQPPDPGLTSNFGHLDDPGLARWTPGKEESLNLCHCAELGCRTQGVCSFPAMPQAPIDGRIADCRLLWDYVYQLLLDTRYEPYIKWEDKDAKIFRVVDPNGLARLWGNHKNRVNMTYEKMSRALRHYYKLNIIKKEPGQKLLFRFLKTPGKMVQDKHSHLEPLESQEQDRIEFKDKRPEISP
# Outline: as §1
# ELF5 = molecular target: T6, ELF5 (Homo sapiens, UniProt Q9UKW6-2 1-255)
# T6 sequence: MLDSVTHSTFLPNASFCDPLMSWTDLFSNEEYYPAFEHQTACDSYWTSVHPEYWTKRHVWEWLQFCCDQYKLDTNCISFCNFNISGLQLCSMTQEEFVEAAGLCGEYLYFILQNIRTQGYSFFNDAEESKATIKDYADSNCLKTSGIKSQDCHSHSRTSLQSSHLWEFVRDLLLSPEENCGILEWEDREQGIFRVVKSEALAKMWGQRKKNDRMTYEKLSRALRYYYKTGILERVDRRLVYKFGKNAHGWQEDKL
# Outline: as §1
# ETV3 = molecular target: T7, ETV3 (Homo sapiens, UniProt P41162-2 1-143)
# T7 sequence: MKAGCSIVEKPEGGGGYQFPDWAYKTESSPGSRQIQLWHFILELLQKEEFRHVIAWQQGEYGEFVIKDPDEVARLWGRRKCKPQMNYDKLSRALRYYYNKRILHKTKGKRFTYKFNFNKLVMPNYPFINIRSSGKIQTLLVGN
# Outline: as §1
# ETV6 = ETV6 (Homo sapiens, UniProt P41212 1-452)
# ETV6, sequence (P41212 whole entry): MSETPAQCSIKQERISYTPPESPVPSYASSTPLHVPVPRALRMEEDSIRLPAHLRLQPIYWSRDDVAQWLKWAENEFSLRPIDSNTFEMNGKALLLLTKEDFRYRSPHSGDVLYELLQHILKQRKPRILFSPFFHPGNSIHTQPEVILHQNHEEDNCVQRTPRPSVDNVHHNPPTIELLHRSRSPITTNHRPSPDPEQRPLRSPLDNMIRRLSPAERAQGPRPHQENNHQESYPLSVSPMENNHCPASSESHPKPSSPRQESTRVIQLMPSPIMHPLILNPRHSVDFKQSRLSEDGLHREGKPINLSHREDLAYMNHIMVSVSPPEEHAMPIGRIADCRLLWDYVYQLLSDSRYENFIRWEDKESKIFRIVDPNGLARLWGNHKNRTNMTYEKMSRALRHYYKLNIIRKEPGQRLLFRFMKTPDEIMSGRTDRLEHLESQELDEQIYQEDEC
# Outline: as §1
sequence,measurement,setting,value
TGACAA,binding signal,ERF,"1.23 fold enrichment (6-mer frequency, TF over GST control)"
same,binding signal,ETV3L,"1.34 fold enrichment (6-mer frequency, TF over GST control)"
same,binding signal,ETS2,"1.27 fold enrichment (6-mer frequency, TF over GST control)"
same,binding signal,SPDEF,"1.21 fold enrichment (6-mer frequency, TF over GST control)"
same,binding signal,ETV7,"1.31 fold enrichment (6-mer frequency, TF over GST control)"
same,binding signal,ELF5,"1.23 fold enrichment (6-mer frequency, TF over GST control)"
same,binding signal,ETV3,"1.26 fold enrichment (6-mer frequency, TF over GST control)"
same,binding signal,ETV6,"1.23 fold enrichment (6-mer frequency, TF over GST control)"
TAAAGA,binding signal,ERF,"1.23 fold enrichment (6-mer frequency, TF over GST control)"
same,binding signal,ETV3L,"1.12 fold enrichment (6-mer frequency, TF over GST control)"
same,binding signal,ETS2,"1.08 fold enrichment (6-mer frequency, TF over GST control)"
same,binding signal,SPDEF,"1.04 fold enrichment (6-mer frequency, TF over GST control)"
same,binding signal,ETV7,"1.08 fold enrichment (6-mer frequency, TF over GST control)"
same,binding signal,ELF5,"1.05 fold enrichment (6-mer frequency, TF over GST control)"
same,binding signal,ETV3,"1.08 fold enrichment (6-mer frequency, TF over GST control)"
same,binding signal,ETV6,"1.06 fold enrichment (6-mer frequency, TF over GST control)"
TGGAAT,binding signal,ERF,"1.22 fold enrichment (6-mer frequency, TF over GST control)"
same,binding signal,ETV3L,"1.3 fold enrichment (6-mer frequency, TF over GST control)"
same,binding signal,ETS2,"1.3 fold enrichment (6-mer frequency, TF over GST control)"
same,binding signal,SPDEF,"1.28 fold enrichment (6-mer frequency, TF over GST control)"
same,binding signal,ETV7,"1.27 fold enrichment (6-mer frequency, TF over GST control)"
same,binding signal,ELF5,"1.18 fold enrichment (6-mer frequency, TF over GST control)"
same,binding signal,ETV3,"1.24 fold enrichment (6-mer frequency, TF over GST control)"
same,binding signal,ETV6,"1.15 fold enrichment (6-mer frequency, TF over GST control)"
AGCGAC,binding signal,ERF,"1.32 fold enrichment (6-mer frequency, TF over GST control)"
same,binding signal,ETV3L,"1.13 fold enrichment (6-mer frequency, TF over GST control)"
same,binding signal,ETS2,"1.15 fold enrichment (6-mer frequency, TF over GST control)"
same,binding signal,SPDEF,"1.01 fold enrichment (6-mer frequency, TF over GST control)"
same,binding signal,ETV7,"1.22 fold enrichment (6-mer frequency, TF over GST control)"
same,binding signal,ELF5,"1.2 fold enrichment (6-mer frequency, TF over GST control)"
same,binding signal,ETV3,"1.14 fold enrichment (6-mer frequency, TF over GST control)"
same,binding signal,ETV6,"1.17 fold enrichment (6-mer frequency, TF over GST control)"
GCTCAT,binding signal,ERF,"1.31 fold enrichment (6-mer frequency, TF over GST control)"
same,binding signal,ETV3L,"1.19 fold enrichment (6-mer frequency, TF over GST control)"
same,binding signal,ETS2,"1.26 fold enrichment (6-mer frequency, TF over GST control)"
same,binding signal,SPDEF,"1.12 fold enrichment (6-mer frequency, TF over GST control)"
same,binding signal,ETV7,"1.23 fold enrichment (6-mer frequency, TF over GST control)"
same,binding signal,ELF5,"1.19 fold enrichment (6-mer frequency, TF over GST control)"
same,binding signal,ETV3,"1.15 fold enrichment (6-mer frequency, TF over GST control)"
same,binding signal,ETV6,"1.21 fold enrichment (6-mer frequency, TF over GST control)"
GTATTC,binding signal,ERF,"1.29 fold enrichment (6-mer frequency, TF over GST control)"
same,binding signal,ETV3L,"1.25 fold enrichment (6-mer frequency, TF over GST control)"
same,binding signal,ETS2,"1.33 fold enrichment (6-mer frequency, TF over GST control)"
same,binding signal,SPDEF,"1.21 fold enrichment (6-mer frequency, TF over GST control)"
same,binding signal,ETV7,"1.34 fold enrichment (6-mer frequency, TF over GST control)"
same,binding signal,ELF5,"1.31 fold enrichment (6-mer frequency, TF over GST control)"
same,binding signal,ETV3,"1.34 fold enrichment (6-mer frequency, TF over GST control)"
same,binding signal,ETV6,"1.28 fold enrichment (6-mer frequency, TF over GST control)"
ACGGCC,binding signal,ERF,"1.02 fold enrichment (6-mer frequency, TF over GST control)"
same,binding signal,ETV3L,"1.13 fold enrichment (6-mer frequency, TF over GST control)"
same,binding signal,ETS2,"1.1 fold enrichment (6-mer frequency, TF over GST control)"
same,binding signal,SPDEF,"1.17 fold enrichment (6-mer frequency, TF over GST control)"
same,binding signal,ETV7,"1.13 fold enrichment (6-mer frequency, TF over GST control)"
same,binding signal,ELF5,"1.02 fold enrichment (6-mer frequency, TF over GST control)"
same,binding signal,ETV3,"1.13 fold enrichment (6-mer frequency, TF over GST control)"
same,binding signal,ETV6,"1.08 fold enrichment (6-mer frequency, TF over GST control)"
CGCTCA,binding signal,ERF,"1.2 fold enrichment (6-mer frequency, TF over GST control)"
same,binding signal,ETV3L,"1.24 fold enrichment (6-mer frequency, TF over GST control)"
same,binding signal,ETS2,"1.14 fold enrichment (6-mer frequency, TF over GST control)"
same,binding signal,SPDEF,"1.05 fold enrichment (6-mer frequency, TF over GST control)"
same,binding signal,ETV7,"1.09 fold enrichment (6-mer frequency, TF over GST control)"
same,binding signal,ELF5,"1.16 fold enrichment (6-mer frequency, TF over GST control)"
same,binding signal,ETV3,"1.07 fold enrichment (6-mer frequency, TF over GST control)"
same,binding signal,ETV6,"1.09 fold enrichment (6-mer frequency, TF over GST control)"
CCCTTG,binding signal,ERF,"1.24 fold enrichment (6-mer frequency, TF over GST control)"
same,binding signal,ETV3L,"1.08 fold enrichment (6-mer frequency, TF over GST control)"
same,binding signal,ETS2,"1.16 fold enrichment (6-mer frequency, TF over GST control)"
same,binding signal,SPDEF,"1.28 fold enrichment (6-mer frequency, TF over GST control)"
same,binding signal,ETV7,"1.18 fold enrichment (6-mer frequency, TF over GST control)"
same,binding signal,ELF5,"1.1 fold enrichment (6-mer frequency, TF over GST control)"
same,binding signal,ETV3,"1.13 fold enrichment (6-mer frequency, TF over GST control)"
same,binding signal,ETV6,"1.17 fold enrichment (6-mer frequency, TF over GST control)"
